Many of the other results were omitted from the sample, so hits are more common in it than they were.
ST2 IL33 inh = blocks human ST2 binding to IL-33; Q01638; AlphaLISA ST2-Fc/biotin-IL-33 interaction, 1 h; inhibition, % for hits at 17 µM; actives 2.3% (n = 78,000); in the data active = inhibition above about 30%
Target sequence (Q01638 whole entry, looked up): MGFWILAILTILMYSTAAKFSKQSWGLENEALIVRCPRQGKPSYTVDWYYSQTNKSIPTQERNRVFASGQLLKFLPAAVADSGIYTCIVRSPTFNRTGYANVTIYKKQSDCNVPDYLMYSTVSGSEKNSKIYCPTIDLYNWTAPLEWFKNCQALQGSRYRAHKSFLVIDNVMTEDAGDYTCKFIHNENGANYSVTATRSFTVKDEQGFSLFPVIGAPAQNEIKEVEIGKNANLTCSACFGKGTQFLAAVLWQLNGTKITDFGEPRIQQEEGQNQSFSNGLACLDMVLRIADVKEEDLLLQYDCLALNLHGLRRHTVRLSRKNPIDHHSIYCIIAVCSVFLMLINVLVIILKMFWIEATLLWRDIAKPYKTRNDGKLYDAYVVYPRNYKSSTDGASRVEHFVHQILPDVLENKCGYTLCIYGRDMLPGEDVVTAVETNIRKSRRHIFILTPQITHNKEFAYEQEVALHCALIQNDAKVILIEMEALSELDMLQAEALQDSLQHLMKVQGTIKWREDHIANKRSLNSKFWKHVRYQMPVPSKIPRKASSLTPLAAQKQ
A number is an active result; ! = not active in a repeat.

What do the screens show for `O=C(Nc1cccc(-c2nc3ccccc3[nH]2)c1)c1ccccc1`?
ST2 IL33 inh: inactive

What do the screens show for `CN(C)c1ccc(/C=C2\N=C(c3ccccc3Br)OC2=O)cc1`?
ST2 IL33 inh: 41%

How did Cc1ccc(C(=O)O)c(C(=O)Nc2nc3ccc(S(C)(=O)=O)cc3s2)c1 do in these assays?
ST2 IL33 inh: inactive

Results for CC(C)NC(=O)NC[C@H]1O[C@@H](CC(=O)N2CCOCC2)[C@H](O)[C@@H]1O ?
ST2 IL33 inh: inactive

Results for O=C(CSc1nc(-c2ccco2)nc2cc(=O)[nH]n12)NCc1ccc(Cl)cc1 ?
ST2 IL33 inh: inactive

Results for COc1ccc(C2=C/C(=C\c3ccc(C)o3)C(=O)O2)cc1 ?
ST2 IL33 inh: inactive

How did O=C(NCc1ccccc1CN1CCCC1=O)[C@@H]1C[C@@H]2C=C[C@H]1C2 do in these assays?
ST2 IL33 inh: inactive

How did COc1ccccc1-c1ccnc(-n2ncc(C(=O)NCc3cccc(F)c3)c2C2CC2)n1 do in these assays?
ST2 IL33 inh: inactive

Results for CN1C[C@@H](NC(=O)Nc2ccccc2)C[C@H]1c1nc(-c2ccc(F)cc2)no1 ?
ST2 IL33 inh: inactive

Results for Cc1ccc(C2(O)CCN(C(=O)c3cn4cc(Cl)ccc4n3)CC2)nc1 ?
ST2 IL33 inh: inactive

What do the screens show for `Cc1nc2ncccn2c1C(=O)N1CCCC(Cc2ccc(C(=O)O)cc2)C1` (configuration not stated)?
ST2 IL33 inh: inactive

Results for CN1CCN(S(=O)(=O)c2ccc([N+](=O)[O-])cc2)CC1 ?
ST2 IL33 inh: inactive

Results for O=C(O)COc1ccc(C=C2C(=O)c3ccccc3C2=O)cc1Cl ?
ST2 IL33 inh: inactive

What do the screens show for `CC1CCc2c(sc(NC(=O)c3ccccc3Cl)c2C(=O)NCc2ccco2)C1` (configuration not stated)?
ST2 IL33 inh: inactive

How did COCCNC(=O)c1ccc(/C=C2\Sc3ccccc3N(Cc3ccc(F)cc3)C2=O)cc1 do in these assays?
ST2 IL33 inh: inactive

How did COc1cc(C=C2C(=O)OC(c3ccccc3)OC2=O)ccc1OCc1cccc(C(=O)O)c1 (configuration not stated) do in these assays?
ST2 IL33 inh: inactive

How did O=S(=O)(Nc1cc(Br)c2oc3c(c2c1)CCCC3)c1ccccc1 do in these assays?
ST2 IL33 inh: inactive

What do the screens show for `CCNc1nc(NCC)nc(Oc2ccc(C=O)cc2)n1`?
ST2 IL33 inh: inactive

Results for c1ccc(N=c2scc(-c3ccccc3)n2Cc2ccco2)cc1 ?
ST2 IL33 inh: 62%

What do the screens show for `Cc1cc(C)n(-c2ccc(C(=O)NCCSc3nnnn3C)cc2)n1`?
ST2 IL33 inh: inactive

Results for O=[N+]([O-])c1cccc(CN2CCCCC2CCO)c1 (configuration not stated) ?
ST2 IL33 inh: inactive

Results for Cc1ccc(CNS(=O)(=O)NCc2ccccc2)c(F)c1F ?
ST2 IL33 inh: inactive

How did CC(C)(C)NCc1ccc([N+](=O)[O-])cc1 do in these assays?
ST2 IL33 inh: inactive

How did CCN(CCc1ccccc1)CCN(C)C do in these assays?
ST2 IL33 inh: inactive

Results for CC1(C)CC(=O)c2c(oc3ccc(NS(=O)(=O)c4ccccc4)cc23)C1 ?
ST2 IL33 inh: inactive

How did CCOc1cc(C(Nc2ccccn2)c2ccc3cccnc3c2O)ccc1O (configuration not stated) do in these assays?
ST2 IL33 inh: inactive

What do the screens show for `O=C(O)CCCC[C@H]1SC[C@H]2NC(=O)N[C@H]21`?
ST2 IL33 inh: 96%

How did COc1cc(/C=C2/C(=O)NN(c3ccc(C)c(Cl)c3)C2=O)ccc1OCc1ccccc1 do in these assays?
ST2 IL33 inh: 48.0%

How did O=C(NC1CCCCCC1)c1cc2cc3ccc(Cl)cc3nc2o1 do in these assays?
ST2 IL33 inh: 36.0%!

Results for NNC(=O)C1CC1c1ccccc1 (configuration not stated) ?
ST2 IL33 inh: inactive

Results for CCOC(=O)c1sc(NC(=O)c2ccc(Br)cc2F)nc1C ?
ST2 IL33 inh: inactive

What do the screens show for `O=C(c1ccco1)n1nnc2ccccc21`?
ST2 IL33 inh: inactive

Results for COc1cc(C2C(C#N)=C(N)OC3=C2C(=O)CC(c2ccccc2)C3)ccc1OCc1ccccc1 (configuration not stated) ?
ST2 IL33 inh: 37.0%

What do the screens show for `Cc1cc(NC(=O)c2cc3ccccc3o2)nc2c1c(=O)oc1ccccc12`?
ST2 IL33 inh: inactive

What do the screens show for `COc1ccc(C=Nc2cc(Cl)c(N)c(Cl)c2)cc1`?
ST2 IL33 inh: 85%

How did O=C(O)c1ccccc1N=Cc1nc(-c2ccccc2F)oc1O do in these assays?
ST2 IL33 inh: inactive

How did CCOC(=O)c1sc(NC(=O)c2ccc(Br)s2)nc1C do in these assays?
ST2 IL33 inh: inactive

How did O=[N+]([O-])c1ccc(N2CCN(S(=O)(=O)c3ccccc3)CC2)cc1NCC1CCCO1 (configuration not stated) do in these assays?
ST2 IL33 inh: inactive

How did Cc1ccc(-c2noc(CCC(=O)Nc3ccccn3)n2)cc1 do in these assays?
ST2 IL33 inh: inactive

Compound activity (PubChem BioAssay)
